Measured values from the supplement of paper PMC10849652.
The full data set covers some 7,900 targets. This sample favours those with a hit. About 0.6% of all pairs of compound and target were hits.

Experiments:
Experiment in all cases: log2 fold change, soluble protein after heating vs DMSO (PISA); higher = thermal stabilisation; K562 cells, 10 uM, 30 min; active = over 0.2 and 3.5 SD of the protein, either way, in both replicates (recomputed)
[1] = compound: C1=CC=C(C=C1)[C@H](COC2=CC3=C(C=C2)NC(=O)N3)NC(=O)C4=CC=CN(C4=O)CC5=CC(=C(C=C5)F)F
Procedure, shortened: (§1)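 K562 cells at 2×10^6 cells/mL were given 10 μM compound for 30 min. Aliquots then went through 3 min of heating across 48°C-58°C, were pooled, and were extracted in PBS with 0.5% NP-40 at 4°C, and the supernatant after 21,000xg for 90 min was quantified by TMTpro 16plex LC-MS/MS with channel sums equalised. Thermal stability relative to control samples, from duplicates, is given as log2 fold change.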

[2] = compound: CC1=C(SC2=C1C(=N[C@H](C3=NN=C(N32)C)CC(=O)N)C4=CC=C(C=C4)Cl)C
Procedure, shortened: as §1

[3] = compound: CC1=C2C(=CC=C1)N=C(N(C2=O)C3=CC=CC=C3C)CN4C=NC5=C(N=CN=C54)N
Procedure, shortened: as §1

[4] = compound: Cc1sc2c(c1C)C(c1ccc(Cl)cc1)=N[C@@H](CC(=O)OC(C)(C)C)c1nnc(C)n1-2
Procedure, shortened: as §1

[5] = compound: c1ccc([C@@H]2C[C@H]2NC2CCNCC2)cc1
Procedure, shortened: as §1

Measured: log2 fold change

BRK1 isoform 2 (UniProt Q8WUW1)
Sequence of UniProt Q8WUW1 (Q8WUW1 whole entry, looked up): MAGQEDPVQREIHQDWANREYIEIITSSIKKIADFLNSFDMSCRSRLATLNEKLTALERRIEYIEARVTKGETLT
inactive: [1] 0.018 | [2] -0.018 | [3] 0.025 | [4] -0.055 | [5] -0.013

AARS2 (UniProt Q5JTZ9)
inactive: [1] -0.047 | [2] 0.081 | [3] 0.044 | [4] 0.005 | [5] -0.016

APPL1 (UniProt Q9UKG1)
inactive: [1] -0.027 | [2] 0.122 | [3] 0.086 | [4] -0.025 | [5] -0.049

ACADM isoform 2 (UniProt P11310)
inactive: [1] 0.007 | [2] 0.024 | [3] -0.015 | [4] -0.016 | [5] -0.031

ARL1 (UniProt P40616)
inactive: [1] -0.084 | [2] 0.057 | [3] 0.079 | [4] -0.1 | [5] -0.048

ATP13A2 (UniProt Q9NQ11)
inactive: [1] 0.031 | [2] -0.075 | [3] 0.007 | [4] -0.062 | [5] 0.092

ANKRD29 (UniProt Q8N6D5)
inactive: [1] -0.012 | [2] 0.199 | [3] 0.248 | [4] -0.029 | [5] -0.079

ABCC5 (UniProt O15440)
Sequence of UniProt O15440 (O15440 whole entry, looked up): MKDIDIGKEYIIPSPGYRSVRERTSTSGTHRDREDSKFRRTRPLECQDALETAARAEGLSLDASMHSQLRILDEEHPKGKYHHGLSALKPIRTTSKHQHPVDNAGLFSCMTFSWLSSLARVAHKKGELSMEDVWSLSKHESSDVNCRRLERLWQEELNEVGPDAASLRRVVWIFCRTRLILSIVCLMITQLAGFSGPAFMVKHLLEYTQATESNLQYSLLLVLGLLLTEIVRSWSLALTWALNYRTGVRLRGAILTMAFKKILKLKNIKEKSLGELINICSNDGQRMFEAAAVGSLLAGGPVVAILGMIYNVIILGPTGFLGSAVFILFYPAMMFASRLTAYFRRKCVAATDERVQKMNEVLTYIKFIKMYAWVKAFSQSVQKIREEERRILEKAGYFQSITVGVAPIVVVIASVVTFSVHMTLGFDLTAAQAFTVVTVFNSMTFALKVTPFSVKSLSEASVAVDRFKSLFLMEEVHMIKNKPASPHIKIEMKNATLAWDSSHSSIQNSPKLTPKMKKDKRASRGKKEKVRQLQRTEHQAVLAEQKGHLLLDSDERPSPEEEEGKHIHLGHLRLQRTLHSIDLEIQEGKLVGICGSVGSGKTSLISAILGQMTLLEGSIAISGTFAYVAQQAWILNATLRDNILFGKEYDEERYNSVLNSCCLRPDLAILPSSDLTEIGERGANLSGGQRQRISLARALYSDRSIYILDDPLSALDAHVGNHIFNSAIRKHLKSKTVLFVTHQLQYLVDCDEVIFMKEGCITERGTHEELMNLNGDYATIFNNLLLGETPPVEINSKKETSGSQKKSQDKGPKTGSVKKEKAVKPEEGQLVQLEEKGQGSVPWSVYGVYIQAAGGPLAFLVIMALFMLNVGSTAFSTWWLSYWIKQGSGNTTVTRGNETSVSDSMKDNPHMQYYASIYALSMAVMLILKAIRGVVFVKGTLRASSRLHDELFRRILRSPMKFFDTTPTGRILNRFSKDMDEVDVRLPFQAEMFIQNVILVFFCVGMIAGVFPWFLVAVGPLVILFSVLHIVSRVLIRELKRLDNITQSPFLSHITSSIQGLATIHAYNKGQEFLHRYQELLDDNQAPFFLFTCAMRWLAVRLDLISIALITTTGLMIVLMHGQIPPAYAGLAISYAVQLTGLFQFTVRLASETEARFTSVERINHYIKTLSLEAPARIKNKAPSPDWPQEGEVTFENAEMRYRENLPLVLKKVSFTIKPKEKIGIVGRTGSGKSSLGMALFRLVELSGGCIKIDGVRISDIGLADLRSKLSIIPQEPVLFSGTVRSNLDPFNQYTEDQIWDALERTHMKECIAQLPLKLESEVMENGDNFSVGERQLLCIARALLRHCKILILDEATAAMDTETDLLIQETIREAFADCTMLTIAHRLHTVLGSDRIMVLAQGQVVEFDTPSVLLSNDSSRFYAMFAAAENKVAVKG
inactive: [1] -0.034 | [2] 0.082 | [3] -0.02 | [4] -0.001 | [5] -0.025

ATP6V1F isoform 2 (UniProt Q16864)
inactive: [1] 0.015 | [2] -0.144 | [3] -0.138 | [4] -0.126 | [5] 0.02

ATG4B isoform 2 (UniProt Q9Y4P1)
inactive: [1] -0.079 | [2] 0.056 | [3] 0.166 | [4] 0.188 | [5] 0.07

B4GALNT1 (UniProt Q00973)
inactive: [1] -0.029 | [2] -0.068 | [3] -0.001 | [4] -0.102 | [5] -0.062

ABCA3 (UniProt Q99758)
inactive: [1] 0.239 | [2] 0.002 | [3] -0.05 | [4] 0.02 | [5] -0.035

ARL2BP (UniProt Q9Y2Y0)
Sequence of UniProt Q9Y2Y0 (Q9Y2Y0 whole entry, looked up): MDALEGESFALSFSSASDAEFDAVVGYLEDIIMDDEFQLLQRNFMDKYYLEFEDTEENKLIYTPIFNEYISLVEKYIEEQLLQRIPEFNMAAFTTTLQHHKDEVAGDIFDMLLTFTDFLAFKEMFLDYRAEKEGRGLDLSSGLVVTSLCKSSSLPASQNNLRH
inactive: [1] -0.076 | [2] 0 | [3] 0.14 | [4] 0.069 | [5] 0.017

ATAD3A isoform 2 (UniProt Q9NVI7)
inactive: [1] -0.019 | [2] -0.037 | [3] -0.052 | [4] 0.08 | [5] 0.054

AGPAT1 (UniProt Q99943)
Sequence of UniProt Q99943 (Q99943 whole entry, looked up): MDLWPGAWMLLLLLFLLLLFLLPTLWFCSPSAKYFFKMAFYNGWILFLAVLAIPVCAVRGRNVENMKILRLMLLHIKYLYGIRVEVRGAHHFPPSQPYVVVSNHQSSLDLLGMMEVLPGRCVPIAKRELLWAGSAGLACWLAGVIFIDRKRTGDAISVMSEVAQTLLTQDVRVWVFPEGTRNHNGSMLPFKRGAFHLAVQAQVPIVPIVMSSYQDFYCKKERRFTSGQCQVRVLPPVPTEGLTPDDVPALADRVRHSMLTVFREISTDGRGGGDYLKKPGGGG
inactive: [1] -0.006 | [2] 0.075 | [3] 0.103 | [4] -0.032 | [5] 0.023

ATR (UniProt Q13535)
inactive: [1] -0.045 | [2] 0.025 | [3] 0.107 | [4] -0.022 | [5] -0.079

ACP1 (UniProt P24666)
Sequence of UniProt P24666 (P24666 whole entry, looked up): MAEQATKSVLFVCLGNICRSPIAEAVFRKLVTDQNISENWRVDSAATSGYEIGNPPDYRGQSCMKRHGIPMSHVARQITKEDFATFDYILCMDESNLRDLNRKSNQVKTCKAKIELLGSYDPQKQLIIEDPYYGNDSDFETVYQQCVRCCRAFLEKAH
inactive: [1] -0.058 | [2] -0.026 | [3] 0.184 | [4] -0.041 | [5] -0.416

ASNS (UniProt P08243)
Sequence of UniProt P08243 (P08243 whole entry, looked up): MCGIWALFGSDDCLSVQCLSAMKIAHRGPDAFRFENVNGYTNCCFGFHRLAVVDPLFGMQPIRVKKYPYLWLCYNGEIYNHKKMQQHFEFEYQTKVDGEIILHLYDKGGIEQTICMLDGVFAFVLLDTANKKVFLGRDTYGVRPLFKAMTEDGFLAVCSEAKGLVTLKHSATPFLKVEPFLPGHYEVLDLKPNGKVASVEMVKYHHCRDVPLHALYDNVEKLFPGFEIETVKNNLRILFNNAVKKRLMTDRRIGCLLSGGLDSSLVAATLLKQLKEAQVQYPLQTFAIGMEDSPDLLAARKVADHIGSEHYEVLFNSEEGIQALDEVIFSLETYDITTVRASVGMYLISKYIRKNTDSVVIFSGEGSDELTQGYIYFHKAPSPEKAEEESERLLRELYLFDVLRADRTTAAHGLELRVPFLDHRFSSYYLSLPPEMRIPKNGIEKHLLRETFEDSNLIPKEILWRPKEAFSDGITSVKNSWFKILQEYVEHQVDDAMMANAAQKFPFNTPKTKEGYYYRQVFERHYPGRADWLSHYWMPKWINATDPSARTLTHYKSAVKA
inactive: [1] 0.025 | [2] 0.044 | [3] 0.027 | [4] -0.008 | [5] -0.019

BRD8 (UniProt Q9H0E9)
inactive: [1] 0.027 | [2] -0.009 | [3] 0.023 | [4] 0.009 | [5] 0.021

AHSA1 (UniProt O95433)
inactive: [1] -0.035 | [2] 0.063 | [3] 0.015 | [4] -0.024 | [5] -0.003

ATRN (UniProt O75882)
inactive: [1] -0.011 | [2] -0.031 | [3] 0.027 | [4] -0.055 | [5] 0.006

ACSL4 (UniProt O60488)
inactive: [1] -0.08 | [2] 0.1 | [3] 0.132 | [4] 0.025 | [5] -0.031

ACBD6 (UniProt Q9BR61)
inactive: [1] -0.033 | [2] 0.087 | [3] 0.1 | [4] -0.072 | [5] 0.073

ATAD1 (UniProt Q8NBU5)
inactive: [1] 0.016 | [2] 0.055 | [3] 0.063 | [4] -0.027 | [5] -0.02

ACVR1 (UniProt Q04771)
inactive: [2] 0.061 | [3] 0.041 | [4] -0.218 | [5] 0.072

AIF1 (UniProt P55008)
inactive: [1] -0.114 | [3] 0.04

AKNA (UniProt Q7Z591)
inactive: [2] 0.071 | [5] 0.206

AP2S1 (UniProt P53680)
Sequence of UniProt P53680 (P53680 whole entry, looked up): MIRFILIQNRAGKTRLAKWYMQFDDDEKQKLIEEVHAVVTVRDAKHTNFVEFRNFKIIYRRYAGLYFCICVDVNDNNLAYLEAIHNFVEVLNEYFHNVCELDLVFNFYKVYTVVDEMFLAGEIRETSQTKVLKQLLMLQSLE
inactive: [1] -0.013 | [2] -0.007 | [3] -0.036 | [4] 0.037 | [5] 0.043

ABCA4 (UniProt P78363)
inactive: [1] 0.174 | [2] 0.297 | [4] 0.03 | [5] -0.128

ANGEL1 (UniProt Q9UNK9)
inactive: [1] -0.256 | [3] -0.172 | [4] -0.042

AP2S1 (UniProt M0QZ21)
inactive: [4] -0.014

ARMC8 isoform 6 (UniProt Q8IUR7)
inactive: [1] 0.053 | [3] 0.088

BAP18 isoform 3 (UniProt Q8IXM2)
inactive: [4] 0.041

BRAP (UniProt Q7Z569)
inactive: [1] -0.058 | [2] 0.025 | [3] 0.05 | [4] 0.081 | [5] 0

APAF1 (UniProt O14727)
inactive: [2] 0.031 | [3] 0.112 | [5] 0.055

BAD (UniProt Q92934)
Sequence of UniProt Q92934 (Q92934 whole entry, looked up): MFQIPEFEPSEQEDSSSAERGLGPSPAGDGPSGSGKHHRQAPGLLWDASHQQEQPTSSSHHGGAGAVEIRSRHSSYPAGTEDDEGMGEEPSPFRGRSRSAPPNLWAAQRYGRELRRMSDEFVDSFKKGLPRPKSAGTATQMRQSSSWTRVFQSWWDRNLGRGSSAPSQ
inactive: [1] -0.001 | [2] -0.042 | [3] -0.086 | [5] 0.032

ADD3 isoform 2 (UniProt Q9UEY8)
inactive: [2] -0.075 | [3] -0.038 | [4] 0.007 | [5] 0

BDH2 (UniProt Q9BUT1)
Sequence of UniProt Q9BUT1 (Q9BUT1 whole entry, looked up): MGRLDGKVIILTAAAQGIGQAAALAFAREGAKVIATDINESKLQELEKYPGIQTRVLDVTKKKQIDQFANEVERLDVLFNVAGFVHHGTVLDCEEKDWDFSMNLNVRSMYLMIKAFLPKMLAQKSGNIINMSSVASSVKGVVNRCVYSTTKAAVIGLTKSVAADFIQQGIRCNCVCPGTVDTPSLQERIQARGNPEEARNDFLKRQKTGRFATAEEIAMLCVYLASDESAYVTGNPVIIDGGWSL
inactive: [1] -0.033 | [2] 0.087 | [3] -0.213 | [5] 0.12

AFDN isoform 1 (UniProt P55196)
inactive: [1] 0.038 | [2] -0.119 | [3] 0.029 | [5] 0.177

AP4S1 (UniProt Q9Y587)
Sequence of UniProt Q9Y587 (Q9Y587 whole entry, looked up): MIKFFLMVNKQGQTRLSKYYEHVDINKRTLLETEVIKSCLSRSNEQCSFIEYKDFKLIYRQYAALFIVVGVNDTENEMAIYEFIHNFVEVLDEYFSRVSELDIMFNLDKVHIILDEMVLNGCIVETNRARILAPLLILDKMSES
inactive: [1] -0.077 | [2] 0.133 | [3] 0.069 | [5] 0

AGAP3 isoform 4 (UniProt Q96P47)
inactive: [1] -0.08 | [2] -0.023 | [4] -0.006 | [5] 0.05

AMD1 (UniProt P17707)
inactive: [1] -0.021 | [3] 0.168 | [4] -0.164

BRD4 (UniProt O60885)
inactive: [1] -0.116 | [3] 0.141 | [5] 0.029
active: [2] 2.22 | [4] 1.99

APOBEC3G (UniProt Q9HC16)
inactive: [1] 0.089 | [3] 0.436 | [4] 0.147

ADPRH (UniProt P54922)
inactive: [1] -0.035 | [3] 0.344 | [4] -0.121

AARSD1 (UniProt Q9BTE6)
inactive: [1] -0.081 | [2] -0.267 | [5] -0.068

ACTBL2 (UniProt Q562R1)
inactive: [1] -0.444 | [3] -0.201

ALDH2 isoform 2 (UniProt P05091)
inactive: [1] -0.092 | [3] 0.379 | [4] 0.074

BAIAP2 isoform 4 (UniProt Q9UQB8)
inactive: [2] 0.029 | [4] -0.206 | [5] 0.151

ASB6 (UniProt Q9NWX5)
inactive: [1] -0.065 | [3] 0.178

BRMS1 (UniProt Q9HCU9)
inactive: [4] -0.011

ACTR3B (UniProt Q9P1U1)
inactive: [3] -0.002 | [4] 0.173

ATP6V0A1 isoform 3 (UniProt Q93050)
Sequence of UniProt Q93050 (Q93050 whole entry, looked up): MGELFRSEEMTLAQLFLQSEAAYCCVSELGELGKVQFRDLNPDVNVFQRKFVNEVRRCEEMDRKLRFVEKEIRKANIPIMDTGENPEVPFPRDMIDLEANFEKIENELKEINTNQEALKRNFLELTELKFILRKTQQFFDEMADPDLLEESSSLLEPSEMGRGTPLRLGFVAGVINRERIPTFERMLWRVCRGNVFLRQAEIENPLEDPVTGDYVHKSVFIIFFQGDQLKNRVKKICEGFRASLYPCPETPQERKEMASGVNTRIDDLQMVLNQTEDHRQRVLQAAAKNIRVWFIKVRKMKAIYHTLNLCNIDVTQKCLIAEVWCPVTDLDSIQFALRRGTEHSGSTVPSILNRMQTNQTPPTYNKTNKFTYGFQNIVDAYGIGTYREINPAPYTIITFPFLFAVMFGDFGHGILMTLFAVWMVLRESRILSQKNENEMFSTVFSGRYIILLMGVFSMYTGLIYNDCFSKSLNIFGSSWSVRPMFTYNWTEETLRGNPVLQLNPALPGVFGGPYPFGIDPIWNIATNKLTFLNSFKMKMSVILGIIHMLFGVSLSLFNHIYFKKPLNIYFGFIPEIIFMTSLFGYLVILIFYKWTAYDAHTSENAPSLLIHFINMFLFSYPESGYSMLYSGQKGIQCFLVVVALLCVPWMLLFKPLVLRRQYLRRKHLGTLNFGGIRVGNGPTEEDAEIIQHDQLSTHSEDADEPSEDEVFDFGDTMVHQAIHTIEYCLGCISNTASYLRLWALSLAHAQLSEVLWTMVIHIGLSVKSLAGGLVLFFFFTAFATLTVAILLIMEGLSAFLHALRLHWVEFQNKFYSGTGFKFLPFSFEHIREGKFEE
inactive: [1] 0.115 | [2] -0.07 | [3] 0.005 | [4] -0.07 | [5] -0.149

AUNIP isoform 2 (UniProt Q9H7T9)
inactive: [2] 0.031 | [3] 0.086 | [4] -0.001 | [5] -0.014

ATXN3 isoform 1 (UniProt P54252)
inactive: [1] -0.012 | [2] 0.001 | [3] 0.118 | [4] -0.068 | [5] 0

APLP2 (UniProt Q06481)
inactive: [1] 0.003 | [2] -0.003 | [3] 0 | [4] 0.036 | [5] 0.038

BRAF, A0A2R8Y8E0
inactive: [4] 0.162

AZI2 (UniProt Q9H6S1)
inactive: [1] 0.034 | [3] -0.047 | [4] 0.136

ACSL6 isoform 1 (UniProt Q9UKU0)
Sequence of UniProt Q9UKU0 (Q9UKU0 whole entry, looked up): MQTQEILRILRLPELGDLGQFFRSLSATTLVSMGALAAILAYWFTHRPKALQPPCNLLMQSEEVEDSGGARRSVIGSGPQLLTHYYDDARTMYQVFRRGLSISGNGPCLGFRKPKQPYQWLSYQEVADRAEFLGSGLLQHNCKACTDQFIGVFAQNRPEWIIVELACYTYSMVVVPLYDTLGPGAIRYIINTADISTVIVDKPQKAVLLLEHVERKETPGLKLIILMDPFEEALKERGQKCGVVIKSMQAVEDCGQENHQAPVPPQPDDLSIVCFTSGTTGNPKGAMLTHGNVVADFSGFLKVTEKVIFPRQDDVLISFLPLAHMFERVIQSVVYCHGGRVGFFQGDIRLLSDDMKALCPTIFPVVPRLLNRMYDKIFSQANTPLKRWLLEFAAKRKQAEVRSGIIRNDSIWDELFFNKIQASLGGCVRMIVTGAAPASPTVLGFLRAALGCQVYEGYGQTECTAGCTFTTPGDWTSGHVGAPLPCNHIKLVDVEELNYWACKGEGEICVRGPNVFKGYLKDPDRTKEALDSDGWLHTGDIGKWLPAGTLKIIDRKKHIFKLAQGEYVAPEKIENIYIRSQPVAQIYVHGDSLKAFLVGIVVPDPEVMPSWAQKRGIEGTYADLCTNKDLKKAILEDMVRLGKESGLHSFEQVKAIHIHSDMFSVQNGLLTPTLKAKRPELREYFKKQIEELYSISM
inactive: [1] 0.012 | [3] 0.29 | [4] -0.009

ADD1 isoform 4 (UniProt P35611)
inactive: [1] -0.03 | [2] 0.04 | [5] 0.217
